# GLP1R ag – qHTS of GLP-1 Receptor Agonists; HEK293 GLP-1R CRE-luciferase, luminescence, 4-6 h; cells express a hypersensitive GLP-1R form; AID 624172, 2012; 380,000 tested, 0.007% active; Glucagon-like peptide 1 receptor (Homo sapiens), P43220; Potency, µM (doses to about 45.6 µM), without a hit: at the highest dose activation, hits mostly activators; further: potency means the concentration at half of the fitted maximal effect; % of control where 0% means no effect
# Target sequence (P43220 whole entry, looked up): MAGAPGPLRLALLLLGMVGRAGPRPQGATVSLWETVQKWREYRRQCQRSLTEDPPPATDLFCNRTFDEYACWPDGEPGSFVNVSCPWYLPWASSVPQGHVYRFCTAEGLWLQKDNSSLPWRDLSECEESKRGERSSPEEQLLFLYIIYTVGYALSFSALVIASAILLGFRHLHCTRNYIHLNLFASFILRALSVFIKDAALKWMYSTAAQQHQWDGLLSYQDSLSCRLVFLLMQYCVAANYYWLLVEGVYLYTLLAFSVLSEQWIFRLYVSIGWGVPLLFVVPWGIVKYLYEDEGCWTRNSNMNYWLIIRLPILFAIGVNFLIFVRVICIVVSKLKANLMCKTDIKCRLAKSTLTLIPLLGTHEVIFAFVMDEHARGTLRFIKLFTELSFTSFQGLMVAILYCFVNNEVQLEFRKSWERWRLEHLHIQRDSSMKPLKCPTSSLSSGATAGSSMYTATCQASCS
# DRD3 agonist – qHTS of D3 Dopamine Receptor Agonist: qHTS; AID 652048, 2013; 410,000 tested, 0.58% active; D3R DiscoveRx beta-arrestin cells, luminescence, 90 min; D(3) dopamine receptor (Homo sapiens), P35462; max activation, %; in the data active means max activation above about 30%; further: 0% is about no effect
#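 Agonist mode: compounds and dopamine controls were applied to plated cells for 90 min at 37 degrees C after an overnight attachment at 1500 cells/well. Luminescent read-out followed 30 - 60 minutes at room temperature with DiscoveRx detection reagent.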
# D3 antag – qHTS of D3 Dopamine Receptor Antagonist: qHTS. D(3) dopamine receptor (Homo sapiens), P35462. D3R cells, DiscoveRx beta-arrestin luminescence, antagonist mode; active compounds read low. max response, negative = inhibition, %. 360,000 tested, 2.5% active; in the data active means max response below about -50%; inconclusive means no clear call, values can overlap the other calls; further: on the % scale 0 is the no-effect control and ±100 the full control effect
#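 Cells plated overnight at 1500 cells/well, then exposed to library compounds with dopamine controls for 90 minutes at 37 degrees C. DiscoveRx reagent added for 30–60 minutes at room temperature; luminescence read, quantitative HTS format.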
# GLP1R inv ag – qHTS of GLP-1 Receptor Inverse Agonists (Inhibition Mode); Glucagon-like peptide 1 receptor (Homo sapiens), P43220; AID 624417, 2012; 410,000 tested, 1.6% active; HEK293 GLP-1R CRE-luciferase, luminescence, 24 h; GLP-1R form is constitutively active; Potency, µM (top dose mostly 38.3 µM), without a hit: top-dose activity change, negative = inhibition, actives largely listed as inhibitors; further: potency means the concentration at half of the fitted maximal effect; on the % scale 0 is the no-effect control and ±100 the full control effect; nearly all actives have a fitted effect of over 55% in size
#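 Luminescence readout: a drop in cAMP-driven luciferase signal flags inverse agonism at a constitutively active GLP-1R stably expressed in HEK293. Compound exposure lasted 24 hr at 37 deg C, 5% CO2.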
# The depositor's hits bear a star; ? = inconclusive; . = no result shown; + = active, no number; [ ] = another dose, or the depositor's remark. In the library only some 4.3% were active in any assay of this set; here they are far more common. Unless noted, the call rests on the fitted dose curve; in most records, active means well fitted curve in the direction sought with a large enough effect; inconclusive means small, poorly fitted or top-dose-only effect, or another doubt; inactive means no such curve, though single readings can be large; an effect the other way counts as inactive or inconclusive.
SMILES,GLP1R ag,DRD3 agonist,D3 antag,GLP1R inv ag
CCNC(=O)C1Cc2ccccc2CN1S(=O)(=O)c1ccc(F)cc1 (centres undefined),-2.7%,2.3,-3.1,6.4%
CC(=O)c1ccc(O)c(CSc2nncn2C)c1,1.0%,1.2,7.8,5.7%
Cc1noc(C)c1COc1ccc(C(=O)NCC2CCCO2)cc1 (centres undefined),1.0%,-5.9,-52.2*,5.9%
COc1cc(NC(=O)[C@@H]2CCCN(S(=O)(=O)c3cccc4cccnc34)C2)cc(OC)c1OC,-0.6%,43.1*,106.3,14.3%
COc1ccc(/C=C2\SC(=S)N(CCCC(=O)N3CCCCC3CCO)C2=O)cc1 (centres undefined),6.4%,-9.9,-12.3,10µM*
NC(=O)SCC(=O)Nc1ccc(Cl)c(Cl)c1,-22.0%,0.6,0.0,0.0%
Cc1ccc(-c2noc(CN(C(=O)CCCN3C(=O)c4ccccc4C3=O)C(C)C)n2)cc1,-3.9%,3.7,1.3,?
CCn1cc(CCCC(=O)NCc2cccc(OC)c2)c2ccccc21,13.9%,-0.3,-2.6,10µM*
CCCN(CCC)C(=O)Cc1coc2ccc3ccccc3c12,0.8%,-1.2,-6.2,8.91µM*
O=C(CN1C(=O)CCn2nc(-c3ccccc3)cc21)NCc1ccc(F)cc1,.,-13.1,.,3.7%
O=C(Nc1ccccc1N1CCOCC1)C1=NN(c2ccccc2)C(=O)CC1,7.8%,-3.9,-51.7*,11.1%
Cn1c(CCN2CCN(c3ccccn3)CC2)nc2cc(NC(=O)COc3ccccc3)ccc21,6.2%,44.0*,-12.9,22.3%
C[C@@H](O[C@H]1OCCN(Cc2n[nH]c(=O)[nH]2)[C@H]1c1ccc(F)cc1)c1cc(C(F)(F)F)cc(C(F)(F)F)c1,.,13.7,.,.
CN(Cc1nc(-c2ccc(Cl)cc2)no1)C(=O)CCN1C(=O)[C@H]2CC=CC[C@H]2C1=O,3.8%,0.8,14.6,2µM*
CCCCCc1cc(=O)oc2c(C(CCN3CCCC3)c3ccc(N(C)C)cc3)c(OC)cc(OC)c12 (centres undefined),11.2%,-36.1,?,?
O=C(CN1CCN(C/C=C/c2ccccc2)CC1)NC(=O)NC1CCCCC1,4.3%,-5.5,-65.4*,?
CCc1ccc(NC(=O)Cn2c(=O)n(Cc3nc(-c4ccccc4)no3)c(=O)c3cc4c(cc32)OCO4)cc1,.,-6.4,.,15.1%
CCCOc1ccc(-c2cn3ccccc3n2)cc1,-3.2%,2.6,1.1,7.08µM*
Cc1cccn2c(=O)c(C(=O)N3CCN(c4ccccc4F)CC3)cnc12,.,-24.6,.,-4.4%
COc1ccccc1-c1noc(-c2ccc(NC3CCCC3)c([N+](=O)[O-])c2)n1,.,0.6,.,10.4%
Cc1cccc(CN2CCN(CC(=O)NCCc3ccc(Cl)cc3)C2=O)c1,0.6%,-2.4,.,?
CC(=O)Nc1cc[n+](C(C)C(=O)c2ccc(Br)cc2)cc1 (centres undefined),-0.3%,-16.1,-84.0*,-27.7%
OC(COCc1ccc(Cl)cc1)CN1CCc2ccccc2C1 (centres undefined),-13.4%,-10.5,-71.9*,?
CCCN(CCC(=O)Nc1cc(OC)cc(OC)c1)CC1CC1,-0.6%,-4.2,22.0,-16.4%
CCOc1ccc(-c2cc(C(=O)N3CCN(c4ccccn4)CC3)c3ccccc3n2)cc1,-9.8%,13.0,16.6,-17.2%
SMILES,GLP1R ag,DRD3 agonist,D3 antag,GLP1R inv ag
Cc1ccc(C2CC(=O)N3CN(Cc4ccco4)CSC3=C2C#N)cc1 (centres undefined),-4.3%,-0.5,-58.7*,0.2%
CC(=O)c1ccc(OCC(O)CN2CCc3ccccc3C2)cc1 (centres undefined),2.1%,-16.8,-83.7*,?
CN(C)c1nc(N)nc(CSc2nc3cc(Cl)ccc3o2)n1,15.9%,3.2,-16.4,0.0%
CC(C)N(Cc1nc(-c2ccc(Cl)cc2)no1)C(=O)CCC1CCCC1,-0.6%,1.8,5.2,10µM*
Cc1cc(C(C)(C)C)ccc1OCCN1CCCC1,-4.2%,0.4,-64.3*,?
Cc1ccc(OCC(O)CN2CCN(c3ccccn3)CC2)c(C)c1 (centres undefined),-1.7%,45.5*,-26.1,-21.3%
CCCc1nnc(SCc2cc(=O)c3c(C)cc(C)cc3[nH]2)n1C,.,5.6,.,11.3%
COc1ccc(-c2csc(NC(=O)C3CCN(c4ncnc5sc(C)c(C)c45)CC3)n2)cc1OC,9.7%,46.5*,55.9,7.08µM*
O=C(c1ccco1)N1CCN(CCCCOc2ccc(F)cc2)CC1,-2.8%,66.4*,2.0,-11.5%
COc1ccc(Br)c2c1-c1nc(NC(=O)c3cccc(C)c3)sc1C2,.,-4.6,.,10.6%
Cc1ccc(Cc2c(C3CCCCC3)nc3c(C)cc(Br)cn23)cc1,11.1%,-4.4,?,?
ClCC(CNCc1ccccc1)c1ccccc1 (centres undefined),10.1%,-29.4,-55.4*,?
CN(C(=O)COc1ccccc1C(=O)NCCOc1ccccc1)c1ccccc1,-5.1%,30.1*,12.3,?
CNc1ccccc1C(C)(C)c1cc(-c2ccco2)n[nH]1,2.1%,-15.5,-10.3,7.94µM*
COC(=O)c1cc2nc(-c3ccc(OC)c(OC)c3)cc(C(F)(F)F)n2n1,0.1%,0.0,-69.8*,18.3%
CCN(C(=O)c1ccc(C(C)(C)C)cc1)c1nnc(Cn2nnc3ccccc32)s1,-1.9%,8.1,1.0,5.01µM*
N=c1c[n+](N2CCOCC2)[n-]o1,11.1%,-10.7,-106.9*,11.5%
COc1cc(NC(=O)N2CCC(CN3CCOCC3)CC2)cc(OC)c1OC,.,-3.5,.,-0.7%
OC(CSc1ccc(F)cc1)CN1CCN(c2ccccc2)CC1 (centres undefined),12.1%,14.1,-72.3*,?
O=C(Nn1cnnc1)c1csc2ccccc12,-12.3%,0.0,20.4,4.2%
CCOc1ccccc1-n1nnc(-c2nc(-c3ccccc3)no2)c1N,.,6.2,.,18.3%
COC(=O)C1CCN(Cc2ccc(OCCCN3CCN(c4ccc([N+](=O)[O-])cc4)CC3)cc2)CC1,5.7%,-13.3,-51.7*,?
CC(=O)Nc1ccc(NC(=O)C(Cc2ccccc2)NS(=O)(=O)c2ccc3c(c2)oc(=O)n3C)cc1 (centres undefined),.,-0.7,.,2.3%
O=C(COC(=O)c1ccccc1C(=O)c1ccc(Cl)c([N+](=O)[O-])c1)NC1CC1,-6.5%,-17.9,-65.9*,?
COc1ccc(CN2C(=O)C(C)Nc3ncnc(N4CCN(c5ccccc5)CC4)c32)cc1 (centres undefined),-3.5%,-44.9,-69.9*,?
Cc1ccc(C(C)C)c(OCCCN2C(=O)NC(C)(C)C2=O)c1,6.1%,0.1,-4.0,?
